In PubChem BioAssay (NCATS):
Records with an inconclusive call do not appear. Entries that show only a call come without a potency. Calls of active or inactive are those of the source. Calls follow the shape of the dose curve; as a rule, active = well fitted cell-killing curve with a large enough effect; inconclusive = small, poorly fitted or top-dose-only effect; inactive = flat fitted curve, though single readings scatter. Starred links: 1 amine or outer side, 2 acyl side, 3 side chain; linkers in the order of their positions; H or OH if unused. Positions of bridges follow the written chain, without caps; N, C: chain ends. Non-standard residues stand in square brackets, D forms with d. Residues, ends and D or L forms follow the SMILES beside them. ξ: configuration not given here. *: point of attachment. X3 = C[C@@H](Oc1ccc([C@H](N[*:1])C(=O)[*:2])cc1)[C@]1(/C=C\C(=O)[*:3])CO1; d(aIle) = CC[C@H](C)[C@@H](N)C(=O)O; X2 = CC(C)[C@@H](O)C(C)C(=O)*; ξNMeF = CNC(Cc1ccccc1)C(=O)O; ξT = CC(O)C(N)C(=O)O; ξS = NC(CO)C(=O)O
Potency is read from the fitted curve at half-maximal effect.

Assay: A2780 Cisplatin Sensitive Ovarian Cancer Cell Toxicity qHTS against the NCATS CANVASS Library (AID 1347353); also: nearly all actives have a fitted effect of over 60% in size
Conditions: A2780 ovarian cancer viability, ATPLite luminescence, 72 h; series mostly up to 46.1 µM
Description: Natural products and their derivatives continue to be wellsprings of nascent therapeutic potential. However, many laboratories have limited resources for biological evaluation, leaving their previously isolated or synthesized compounds largely or completely untested. To address this issue, the Canvass library of natural products was assembled (https://tripod.nih.gov/canvass), in collaboration with academic and industry researchers, for quantitative high-throughput screening (qHTS) across a diverse set of cell-based and biochemical assays. The pure (>85% purity by liquid chromatography/mass spectrometry [LC/MS]) Canvass library of 346 natural products were submitted by 45 academic laboratories and companies around the world. We collected pure natural products to circumvent deconvolution and structure elucidation due to time and resource limitations. The library was formatted into 1536-well plates and evaluated in 50 qHTS (in an 11-pnt concentration series) bioassays with broad scope of disease-relevant mechanisms. The resulting data set from 50 different assays was then systematically analyzed to identify overall trends and specific natural products with interesting biological activities. Reported herein are the results of each individual qHTS and their corresponding assay protocol. National Center for Advancing Translational Sciences (NCATS), Rockville, MD National Institute of Health (NIH), Bethesda, Maryland
Cancer Cell Toxicity protocol 1. In a 1536 well, white solid bottom tissue culture plates (Corning 7494), A2780 cisplatin sensitive ovarian cancer cells were dispensed in each well at a final concentration of 750 cells / well (5uL volume) using the Multidrop Combi (Thermo Fisher Scientific) dispenser. 2. The plates were incubated for 4 hours at 37 degrees C/5% CO2/95% Rh. 3. Compounds were pin transferred (~23nL volume) via Wako Pin-tool (Wako Automation, Richmond VA) equipped with a 1536 pin head. The assay plates were treated with compounds in an 11-pnt concentration series with a final concentration range of […] to 85uM. 4. Bortezomib was used as a single dose control (0.5mM column 4, rows 1 - 32) at a final concentration of 1.9uM and as a 16pnt titration (1mM; 1:2 dilution; 16-points; n = 2; column 3, rows 1 - 32) with final concentration range of 0.1nM - 3.8uM. 5. The assay plates were incubated for 72 hours at 37 degrees C/5% CO2/95% Rh. 6. 4uL ATPLite detection reagent was then added to the plates (columns 2 - 48, rows 1 - 32) and incubated at room temperature for additional 10 min. 7. Luminescence signal was acquired via the ViewLux plate reader (PerkinElmer) using a clear filter, 2 second exposure and 2x binning settings.
With `CCC(=O)N[C@@H](C[C@H](C)C(Cl)(Cl)Cl)C(=O)N1C(=O)C=C(OC)[C@@H]1C[C@H](C)C(Cl)Cl` the Potency was “inactive”.
In the case of `COC1C(O)C(C)OC(OC2C(Oc3cccc4c(O)c5c(=O)oc6ccc(C)c7c(=O)oc(c34)c5c67)OC(C)C(O)C2O)C1O` (stereo not drawn), the Potency is reported as 3.32 µM (active).
In the case of `C/C=C1/CN2C3CC1C1=CCC(=O)N4c5ccccc5[C@@]3(C[C@@H]2C2=C[C@H]3C5CC6N(CC[C@@]67c6ccccc6N(C2=O)[C@@H]37)C/C5=C/C)[C@H]14` (stereo partly drawn), the Potency is reported as 13.2 µM (active).
For `O[C@H]1C=C[C@@]23CCN(Cc4cc5c(cc42)OCO5)[C@@H]3C1`, the Potency was “inactive”.
With `C[C@]12CCC3[C@@H](CC[C@@H]4C[C@@H](O)CC[C@]34CO)[C@@]1(O)CC[C@@H]2C1=CC(=O)OC1` (stereo partly drawn) the Potency was 2.96 µM (active).
For `C/C(=C\[C@H](C)C(=O)C[C@H](O)CC1CC(=O)NC(=O)C1)[C@@H]1OC(=O)/C=C/CC/C=C/C=C/[C@@H]1C`, the Potency was 0.0332 µM (active).
In the case of `C=CC(C)(C)[C@@]12C[C@H]3C(=O)N/C(=C/c4cnc[nH]4)C(=O)N3[C@@H]1Nc1ccccc12`, the Potency is reported as “inactive”.
In the case of `CC[C@]12C=CCN3CC[C@]4(C(=C(C(=O)OC)C1)Nc1ccccc14)[C@@H]32`, the Potency is reported as “inactive”.
With `C/C=C(\C)C(=O)O[C@@H]1[C@@H](O)[C@@H]2O[C@H]3[C@H](O[C@@H](CCCCC)CCCCCCC(=O)CCC(=O)OC[C@@H](O2)[C@H]1OC(=O)/C=C/c1ccccc1)O[C@H](C)[C@H](OC(C)=O)[C@@H]3O` the Potency was 0.332 µM (active).
In the case of `CCCC[C@@H](C)/C=C1/CN2CCC[C@H]2[C@@](C)(O)[C@@H]1O`, the Potency is reported as “inactive”.
With `C/C=C1/CN2CC[C@@]34c5ccccc5N(C)[C@@H]3[C@@H]2C[C@@H]1[C@H]4C(=O)OC` the Potency was “inactive”.
With `CO[C@H]1[C@H](O[C@H]2CC[C@]3(C=O)[C@H]4CC[C@]5(C)[C@@H](C6=CC(=O)OC6)CC[C@]5(O)[C@@H]4CC[C@]3(O)C2)O[C@H](C)[C@H](O)[C@@H]1OC` the Potency was 0.209 µM (active).
In the case of `C[N+](C)(C)CCc1c[nH]c2ccccc12`, the Potency is reported as “inactive”.
With `COC1=C(C2=C(OC)C(=O)c3cc4c(c(O)c3C2=O)C(=O)O[C@H](C)C4)C(=O)c2c(cc3c(c2O)C(=O)O[C@H](C)C3)C1=O` the Potency was 5.54 µM (active).
For `C=C(C)[C@H]1C(=O)c2c3c(cc4c5c(n1c24)[C@@]1(C)[C@@H](CC[C@H]2[C@](C)(/C=C/C=C(\C)C(=O)O)[C@@H](O)CC[C@@]21C)C5)C1=CC(C)(C)OC(C)(C)[C@H]1[C@@H]3O`, the Potency was 3.72 µM (active).
In the case of `CC[C@H](C)[C@H]1NC(=O)[C@@H](NC(=O)C(C)[C@H](O)C(C)C)[C@@H](C)OC(=O)C2COC(=O)CNC(=O)/C=C\[C@]3(CO3)[C@@H](C)Oc3ccc(cc3)[C@H](NC1=O)C(=O)N(C)C(Cc1ccccc1)C(=O)NC(C(C)O)C(=O)N2` (stereo partly drawn) (X2-T[d(aIle)][X3][ξNMeF][ξT][ξS]; ester 1-C; linker 3-6 via G), the Potency is reported as “inactive”.
In the case of `C=CC(C)(C)[C@@]12C[C@H]3C(=O)N/C(=C\c4cnc[nH]4)C(=O)N3[C@@H]1Nc1ccccc12`, the Potency is reported as “inactive”.
In the case of `CO[C@@H](/C=C/CC/C=C/C(=O)O)[C@@H](O)[C@H](C)/C=C(\C)[C@H](O)[C@H](C)C(=O)CCCC1CC(=O)NC(=O)C1`, the Potency is reported as “inactive”.
For `C=C[C@]12C=CCN3CC[C@@]4(c5ccccc5NC(=O)[C@@H]4C1)[C@@H]32`, the Potency was “inactive”.
With `CO[C@H]([C@@H](C)[C@H]1O[C@]1(C)C[C@H](C)/C=C/C=C(\C)[C@H]1O[C@@H](CC(=O)O)CC[C@@H]1C)[C@@H](C)O` the Potency was 0.0053 µM (active).
With `CC(C)CC1C(=O)O[C@H](C(C)C)C(=O)N(C)C(CC(C)C)C(=O)O[C@@H](C(C)C)C(=O)N(C)C(CC(C)C)C(=O)O[C@H](C(C)C)C(=O)N(C)C(CC(C)C)C(=O)O[C@@H](C(C)C)C(=O)N1C` (stereo partly drawn) the Potency was 5.26 µM (active).
With `CC[C@@H]1CN2CCC3(Nc4cccc(OC)c4C3=O)[C@@H]2C[C@@H]1/C(=C\OC)C(=O)OC` (stereo partly drawn) the Potency was “inactive”.
With `C[C@]12CC(O)C3[C@@H](CC[C@@H]4C[C@@H](O)CC[C@]34CO)[C@@]1(O)CC[C@@H]2C1=CC(=O)OC1` (stereo partly drawn) the Potency was 7.43 µM (active).
In the case of `C[C@]12CC(O)C3[C@@H](CCC4C[C@@H](O)CC[C@@]43CO)[C@@]1(O)CC[C@@H]2C1=CC(=O)OC1` (stereo partly drawn), the Potency is reported as 16.6 µM (active).
With `CO[C@H]1C[C@H](O[C@H]2[C@@H](O)C[C@H](O[C@H]3CC[C@]4(C=O)[C@H]5CC[C@]6(C)C(C7=CC(=O)OC7)CC[C@]6(O)[C@@H]5CC[C@]4(O)C3)O[C@@H]2C)O[C@H](C)[C@H]1O[C@H]1C[C@@H](OC)[C@@H](O[C@@H]2O[C@H](CO)[C@@H](O)[C@H](O)[C@H]2O)[C@@H](C)O1` (stereo partly drawn) the Potency was 0.0833 µM (active).
For `C=C[C@H]1CN2CCc3c([nH]c4cccc(OC)c34)[C@@H]2C[C@@H]1/C(=C\OC)C(=O)OC`, the Potency was 20.9 µM (active).
For `C1=C2CCCN[C@H]2C2CC1[C@H]1CCCCN1C2` (stereo partly drawn), the Potency was “inactive”.
With `CCCC[C@@H]1CC[C@H]2CCCC(CCCO)N12` (stereo partly drawn) the Potency was “inactive”.
